# Source: PubChem BioAssay (National Center for Advancing Translational Sciences (NCATS))
# In the library only some 11% were active in any assay of this set; here they are far more common.
# NS1 function inh = qHTS Assay for Inhibitors of Influenza NS1 Protein Function; Potency, µM (top dose mostly 46.1 µM), for inactives: at the highest dose activity, positive = more growth; hit rate 0.4% among 270,000; AID 2326, 2010; calls by dose curve; further: actives are rising curves; nearly all actives have a fitted effect of over 50% in size
#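 Read-out: OD600 growth recovery of NS1-expressing budding yeast. Cells grown overnight at 30C in -URA glucose medium, washed, resuspended and diluted 1:100 in 2% galactose assay medium, pH 6.0. Same strain lacking NS1 served as positive control.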
# HCV inhibitor = qHTS Assay for Inhibitors of Hepatitis C Virus (HCV); Huh7.5.1 HCVcc-Cre infection, luciferase reporter, 44 h; Potency, µM (top dose mostly 41.8 µM), without a hit: at the top dose activity change, negative = inhibition, most hits filed as inhibitors; hit rate 3.4% among 340,000; AID 651820, 2012; further: on the % scale 0 is the no-effect control and ±100 the full control effect
#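 Cells (1,000/well) were plated 4 h before compound, then infected with HCVcc-Cre virus (~0.5 moi). After 44 h further culture, infection was read as luciferase luminescence following a 15 min substrate incubation at room temperature.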
# VACV Venus inh = qHTS for Stage-Specific Inhibitors of Vaccinia Orthopoxvirus: Venus Reporter Primary qHTS | AID 720580, 2013 | hit rate 0.46% among 330,000 | Vaccinia virus Venus reporter expression, fluorescence | Potency, µM (top dose mostly 36.5 µM), without a hit: top-dose activity change, negative = inhibition, usual class: inhibitors; calls by dose curve; tested in A549 cells; further: on the % scale 0 is the no-effect control and ±100 the full control effect; nearly all actives have a fitted effect of over 30% in size
# Vaccinia mCherry = qHTS for Stage-Specific Inhibitors of Vaccinia Orthopoxvirus: mCherry Reporter Primary qHTS | Vaccinia virus mCherry reporter infection, fluorescence | Potency, µM (doses to about 36.5 µM), inactives show top-dose activity change, negative = inhibition, hits mostly inhibitors | hit rate 0.63% among 310,000; calls by dose curve; tested in A549 cells; further: on the % scale 0 is the no-effect control and ±100 the full control effect; nearly all actives have a fitted effect of over 35% in size
# Pf growth 48h = Primary qHTS for delayed death inhibitors of the malarial parasite plastid, 48 hour incubation. Potency, µM (highest dose often 28.7 µM), inactives show at the highest dose activity change, negative = inhibition, actives largely listed as inhibitors. hit rate 5.9% among 310,000. AID 504832, 2011. P. falciparum luciferase growth in erythrocytes, 48 h; further: on the % scale 0 is the no-effect control and ±100 the full control effect
#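 Erythrocytes infected with P. falciparum carrying an integrated firefly luciferase reporter (2% hematocrit, 0.1% parasitemia final) were exposed to compounds in RPMI 1640 with 0.5% Albumax at 37 C, 5% CO2. Growth inhibition was scored as reduced luminescence.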
# Pf growth 96h = Primary qHTS for delayed death inhibitors of the malarial parasite plastid, 96 hour incubation; P. falciparum luciferase reporter growth, 96 h; Potency, µM (titrated, usually from 28.7 µM), without a hit: at the top dose activity change, negative = inhibition, actives largely listed as inhibitors; hit rate 6.9% among 320,000; AID 504834, 2011; further: on the % scale 0 is the no-effect control and ±100 the full control effect
#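 Delayed-death screen, second-generation endpoint: infected erythrocytes, 2% hematocrit, 0.05% parasitemia final; 96 hours at 37 C, 5% CO2; luciferase detection reagent; luminescence decrease equals reduced growth.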
# * marks the source's active call; other numbers are inactive results; i = inactive; u = inconclusive; x = no result shown; [ ] = another dose, or the depositor's remark. Unless noted, the call rests on the fitted dose curve; in most records, active means well fitted inhibition curve with a large enough effect; inconclusive means small, poorly fitted or top-dose-only effect, or another doubt; inactive means no such curve, though single readings can be large or run the other way. Potency means the concentration at half of the fitted maximal effect.
SMILES,NS1 function inh,HCV inhibitor,VACV Venus inh,Vaccinia mCherry,Pf growth 48h,Pf growth 96h
CCOC(=O)C1CCN(c2nc3c(C)cccn3c(=O)c2/C=C(\C#N)S(=O)(=O)c2ccccc2)CC1,21%,-20%,-14%,i,9.3µM*,u
COC(=O)C1=C(c2ccccc2OCc2ccccc2)C[C@@H]2CC[C@H]1N2C(=O)NCc1ccc(Br)cc1,x,u,u,-18%,10µM*,u
COc1ccccc1OCC#CCn1ccnc1,2%,14%,x,x,-6%,2%
COc1ccc(/C=C2/C(=O)N(c3ccccc3)N=C2C)cc1,x,10%,0%,-16%,x,x
O=C(C1CCCO1)N1CCN(Cc2nc3ccccc3c(=O)[nH]2)CC1 (configuration not stated),2%,9%,6%,-14%,21%,u
CC(=O)OCC1=C(C(=O)O)N2C(=O)C(NC(=O)CCn3nc(C)c(Cl)c3C)C2SC1 (configuration not stated),x,12%,4%,-2%,13%,-5%
O=C(CSc1nc2c([nH]c3ccccc32)c(=O)n1-c1ccccc1)Nc1ccc(Cl)c(Cl)c1,x,x,-19%,-7%,x,x
CCCCCCCCCCCCCCCC[N+](C)(C)C,x,u,u,u,4.1µM*,2.9µM*
CN(Cc1c(F)cccc1Cl)C(=O)c1ccc(NC(=O)CC2SC(N3CCCC3)=NC2=O)cc1 (configuration not stated),x,9%,u,-19%,10µM*,u
Cc1ccc(-c2nnc(SCC(=O)CC(=O)Nc3ccccc3)n2C)cc1,u,-4%,x,x,u,u
CCOC(=O)c1sc2ncn(CC(=O)Nc3cc(Cl)ccc3C)c(=O)c2c1C,x,x,-3%,-8%,x,x
CCOC(=O)[C@H]1[C@H]2COc3ccc(Cl)cc3[C@@H]2N2C(=O)c3ccc(F)cc3NC(=O)[C@@]12C,x,-26%,-13%,-23%,12µM*,u
O=C(c1ccc2ccccc2c1)C1CCCN(C(=O)CN2C(=O)CSC2=O)C1 (configuration not stated),-4%,-5%,-7%,i,21%,10µM*
CCC1=C(OC(=O)N(CC)CC)N2C(=O)OC(=NCc3ccccc3)[C@]2(C)[C@H]2C1=CC[C@H]1C(=O)N(c3ccccc3)C(=O)[C@H]12,6%,-25%,-3%,i,7.4µM*,8.3µM*
Cc1nn(-c2ccccc2)c(N2CCCC2)c1/C=N/NC(=S)Nc1cc(C(F)(F)F)ccc1Cl,13%,u,-8%,-7%,12µM*,4.1µM*
CN(C)c1ccc(-c2n[nH]c(=S)n2-c2ccccc2)cc1,x,-5%,-19%,-18%,2%[5.75 µM],u
CC(C)[C@H]1C(=O)Nc2ccccc2N1C(=O)N[C@@H](Cc1ccccc1)C(=O)N[C@@H](C(=O)O)c1ccccc1,29%,4%,6%,6%,34%,47%
COc1ccc(C(=O)Nc2ccc(Cn3ccnc3)cc2)cc1OC,0%,u,5%,5%,34%,10µM*
O=C1CSC2(C(=O)N(Cc3cccc(C(F)(F)F)c3)c3ccccc32)N1c1ccc(F)c(F)c1 (configuration not stated),x,x,-11%,-18%,x,x
CCCCCCCNC1=CC(=O)CC(c2ccccc2)C1 (configuration not stated),-12%,u,x,x,9.3µM*,u
CCC1=C(OC(=O)N(CC)CC)N2C(=O)OC(=NCC3CC3)[C@]2(C)[C@H]2C1=CC[C@H]1C(=O)NC(=O)[C@H]12,3%,27%[8.37 µM],-8%,i,u,u
COC(=O)C1=C(N)OC(C)=C(C(C)=O)C12C(=O)N(C)c1ccccc12 (configuration not stated),-1%,36%,-3%,i,6%,8.3µM*
CCOC(=O)c1c(C)nc(C)c(C(=O)OCC)c1-c1cccc(N)c1,2%,3%,-11%,i,-13%,-46%[5.75 µM]
COC(=O)C1=C(c2ccc(-c3ccccc3)c(F)c2)C[C@@H]2CC[C@H]1N2C(=O)NCc1cc(C)oc1C(F)(F)F,x,u,u,-15%,2.3µM*,u
CCOc1ccccc1NC(=S)N(CCCN1CCOCC1)Cc1cn(C)c2ccccc12,-3%,u,-27%,-25%,12µM*,u
SMILES,NS1 function inh,HCV inhibitor,VACV Venus inh,Vaccinia mCherry,Pf growth 48h,Pf growth 96h
O=C(O)C1CCN(C(=O)NC2CCCCC2)CC1,5%,18%,-4%,x,x,84%
Cn1cnc([N+](=O)[O-])c1Sc1nc(N)nc2c1ncn2Cc1ccccc1,-1%,u,u,13µM*,x,x
Cc1c(C)c2c(OCC(=O)Nc3cccnc3)cc3c(c2oc1=O)CCC(C)(C)O3,-13%,-5%,2%,-5%,u,4.1µM*
Cc1ccc(S(=O)(=O)Nc2ccncc2)c(C)c1,3%,13%,-8%,i,27%,9%
CCOC(=O)c1sc(NC(=O)CSc2nc3c(c(=O)n2-c2ccc(F)cc2)SCC3)c(C(=O)OCC)c1C,8%,-4%[8.37 µM],x,x,2.6µM*,2.9µM*
CCc1ccc2c(c1)C(c1ccc([N+](=O)[O-])cc1)=NNC(c1ccc(Br)cc1)=N2,8%,-4%,-10%,i,9.3µM*,-24%
Cc1ccc(S(=O)(=O)N2CCN(C(=O)c3ccco3)CC2)cc1,-10%,-4%,-8%,i,-5%,-4%
O=C(COC(=O)CNC(=O)c1ccccc1)NCCNC(=O)COC(=O)CNC(=O)c1ccccc1,x,-5%,10%,-9%,u,37%
CCOC(=O)c1nn(-c2ccccc2F)c2nc(-c3ccco3)c(C#N)c(=O)n12,11%,19%,0%,-4%,-9%,u
COc1ccc(CNC(=O)CN(c2ccc(C)cc2)S(=O)(=O)c2c(C)noc2C)cc1,-4%,1%,-18%,-7%,-13%,69%
Cc1ccc(CNC(=O)CN(c2ccc(C(C)C)cc2)S(=O)(=O)c2c(C)noc2C)cc1,13%,-9%,x,x,-8%,10µM*
Cc1ccc(-c2nc3c(c(SCC(=O)N4CCOCC4)n2)Cc2c(CO)cnc(C)c2O3)cc1,16%,u,x,x,7.4µM*,-14%
CCn1nc(C(=O)NNC(=O)CCOc2cc(C)ccc2C)c2ccccc2c1=O,1%,-14%,-14%,-18%,2%,58%
COC(=O)[C@@]12CCCN1[C@H](c1ccc(-c3ccc(C(C)=O)cc3)c(OC)c1)[C@H]1C(=O)N(C)C(=O)[C@H]12,x,-10%,-2%,i,13µM*,u
O=[N+]([O-])c1cccc(NC(=S)NCCc2ccccc2)c1,-29%,13µM*,-21%,u,u,-33%
CC1Cc2ccccc2N1Cc1cc(=O)c(OCC(=O)NCCc2ccccc2)co1 (configuration not stated),x,u,-10%,-12%,13µM*,u
CN(C)S(=O)(=O)c1cccc(-c2nn(-c3ccccc3)cc2/C=C2\SC(=S)NC2=O)c1,x,-9%,u,u,4.7µM*,2.6µM*
Cc1cc(C=O)c(C)n1-c1ccc(N2CCOCC2)cc1,19%,-1%,-18%,-8%,127%,u
COc1ccc(OC)c(CN2CCN(S(=O)(=O)c3ccc(NC(C)=O)cc3)CC2)c1,6%,-16%,-11%,4%,-18%,21%
COc1ccc(C(O)c2ncc(-c3ccc(Cl)cc3)[nH]2)cc1 (configuration not stated),x,x,0%,26%,x,x
O=C(O)c1c2ccccc2cc2ccccc12,x,x,-4%,-4%,x,x
CCNC(=S)N=Nc1c(O)[nH]c2ccc([N+](=O)[O-])cc12,x,-14%,-20%,u,u,6.6µM*
